Data published in PubChem BioAssay (NCATS).
Inconclusive results are not listed. Calls of active or inactive are those of the source. The call rests on the fitted dose curve; in most records, active means well fitted cell-killing curve with a large enough effect; inconclusive means small, poorly fitted or top-dose-only effect, or effect the other way; inactive means no such curve, though single readings can be large or run the other way.

Key:
[1] = Quantitative High-Throughput drug screen in 47 multiple myeloma cell lines against the NCATS MIPE library collection: MM1S_ATCC cell viability assay (AID 1918980); further: nearly all actives have a fitted effect of over 45% in size
Method in brief: (§1)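 Inhibition of viability over 48 h was scored by ATP content (CellTiter-Glo) in 500-cell wells. Zero and full viability were defined by media-only and DMSO-only wells.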

[2] = Quantitative High-Throughput drug screen in 47 multiple myeloma cell lines against the NCATS MIPE library collection: MM1R_ATCC cell viability assay (AID 1918981); further: nearly all actives have a fitted effect of over 35% in size
Method in brief: as §1

[3] = Quantitative High-Throughput drug screen in 47 multiple myeloma cell lines against the NCATS MIPE library collection: LP1_DSMZ cell viability assay (AID 1918982); further: nearly all actives have a fitted effect of over 35% in size
Method in brief: as §1

[4] = Quantitative High-Throughput drug screen in 47 multiple myeloma cell lines against the NCATS MIPE library collection: KMS28PE_JCRB cell viability assay (AID 1918983); further: nearly all actives have a fitted effect of over 35% in size
Method in brief: as §1

[5] = Quantitative High-Throughput drug screen in 47 multiple myeloma cell lines against the NCATS MIPE library collection: KMS34_JCRB cell viability assay (AID 1918985); further: nearly all actives have a fitted effect of over 40% in size
Method in brief: as §1

[6] = Quantitative High-Throughput drug screen in 47 multiple myeloma cell lines against the NCATS MIPE library collection: OCIMY7_PLB cell viability assay (AID 1918987); further: nearly all actives have a fitted effect of over 65% in size
Method in brief: as §1

[7] = Quantitative High-Throughput drug screen in 47 multiple myeloma cell lines against the NCATS MIPE library collection: OCIMY5_PLB cell viability assay (AID 1918988); further: nearly all actives have a fitted effect of over 65% in size
Method in brief: as §1

[8] = Quantitative High-Throughput drug screen in 47 multiple myeloma cell lines against the NCATS MIPE library collection: OPM1_PLB cell viability assay (AID 1918989); further: nearly all actives have a fitted effect of over 40% in size
Method in brief: as §1

[9] = Quantitative High-Throughput drug screen in 47 multiple myeloma cell lines against the NCATS MIPE library collection: L363_DSMZ cell viability assay (AID 1918984); further: nearly all actives have a fitted effect of over 40% in size
Method in brief: as §1
Potency means the concentration at half of the fitted maximal effect.

Structure (SMILES)	Potency [1]	Potency [2]	Potency [3]	Potency [4]	Potency [5]	Potency [6]	Potency [7]	Potency [8]	Potency [9]
CC[C@@]1(O)C(=O)OCc2c1cc1n(c2=O)Cc2cc3c(CN(C)C)c(O)ccc3nc2-1	0.166 µM (active)	0.166 µM (active)	13.2 µM (active)	0.935 µM (active)	3.32 µM (active)	0.148 µM (active)	5.9 µM (active)	9.35 µM (active)	–
O=C(Nc1ccc([N+](=O)[O-])cc1Cl)c1cc(Cl)ccc1O	1.18 µM (active)	1.66 µM (active)	0.743 µM (active)	2.09 µM (active)	1.66 µM (active)	–	1.66 µM (active)	–	1.05 µM (active)
C[C@@H]1CC(=O)NN=C1c1ccc(NN=C(C#N)C#N)cc1	23.5 µM (active)	20.9 µM (active)	20.9 µM (active)	23.5 µM (active)	20.9 µM (active)	–	18.7 µM (active)	18.7 µM (active)	inactive
CC(C)NCC(O)c1ccc(O)c(O)c1 (configuration not stated)	0.166 µM (active)	4.18 µM (active)	–	–	–	–	5.26 µM (active)	–	1.87 µM (active)
CN1CCN(C2=Nc3cc(Cl)ccc3Nc3ccccc32)CC1	14.8 µM (active)	inactive	inactive	inactive	–	inactive	inactive	–	–
CN(Cc1cnc2nc(N)nc(N)c2n1)c1ccc(C(=O)N[C@@H](CCC(=O)O)C(=O)O)cc1	0.0187 µM (active)	0.935 µM (active)	–	16.6 µM (active)	0.0935 µM (active)	–	–	–	–
CN1CCN(CCCN2c3ccccc3Sc3ccc(Cl)cc32)CC1	9.35 µM (active)	26.4 µM (active)	–	–	–	26.4 µM (active)	26.4 µM (active)	16.6 µM (active)	3.32 µM (active)
CNCCCC12CCC(c3ccccc31)c1ccccc12	16.6 µM (active)	29.6 µM (active)	20.9 µM (active)	23.5 µM (active)	–	–	23.5 µM (active)	–	16.6 µM (active)
CN(C)CCOC(c1ccccc1)c1ccccc1	10.5 µM (active)	inactive	inactive	inactive	inactive	18.7 µM (active)	–	–	–
NC(=O)OCC(COC(N)=O)c1ccccc1	5.9 µM (active)	inactive	inactive	inactive	inactive	–	–	–	inactive
CC(C(=O)O)c1cccc(C(=O)c2ccccc2)c1 (configuration not stated)	2.96 µM (active)	23.5 µM (active)	inactive	inactive	inactive	inactive	20.9 µM (active)	–	–
Cc1ccccc1N1C(=O)c2cc(S(N)(=O)=O)c(Cl)cc2NC1C (configuration not stated)	inactive	inactive	inactive	inactive	inactive	–	inactive	inactive	–
OCCN1CCN(CCCN2c3ccccc3Sc3ccc(C(F)(F)F)cc32)CC1	2.96 µM (active)	–	18.7 µM (active)	18.7 µM (active)	–	–	20.9 µM (active)	–	7.43 µM (active)
NCCCCCC(=O)O	16.6 µM (active)	inactive	inactive	inactive	–	–	–	inactive	inactive
CS(=O)(=O)CCNCc1ccc(-c2ccc3ncnc(Nc4ccc(OCc5cccc(F)c5)c(Cl)c4)c3c2)o1	0.166 µM (active)	18.7 µM (active)	18.7 µM (active)	26.4 µM (active)	29.6 µM (active)	0.0833 µM (active)	0.0743 µM (active)	6.62 µM (active)	9.35 µM (active)
CN1CCC(=C2c3ccccc3C=Cc3ccccc32)CC1	14.8 µM (active)	23.5 µM (active)	–	–	–	5.9 µM (active)	18.7 µM (active)	–	–
CN1CCC(=C2c3ccccc3CC(=O)c3sccc32)CC1	16.6 µM (active)	–	inactive	inactive	–	–	23.5 µM (active)	23.5 µM (active)	23.5 µM (active)

Structure (SMILES)	Potency [1]	Potency [2]	Potency [3]	Potency [4]	Potency [5]	Potency [6]	Potency [7]	Potency [8]	Potency [9]
CN(C)C(=N)N=C(N)N	inactive	inactive	–	0.833 µM (active)	–	inactive	–	–	–
NC(=O)NO	0.935 µM (active)	1.18 µM (active)	2.64 µM (active)	2.35 µM (active)	–	0.132 µM (active)	0.235 µM (active)	–	5.9 µM (active)
CCOC(=O)Nc1ccc(NCc2ccc(F)cc2)nc1N	23.5 µM (active)	–	inactive	inactive	–	–	–	–	–
CC1(C)O[C@H]2CC(=O)OC[C@]23[C@H]2CC[C@@]4(C)[C@H](c5ccoc5)OC(=O)[C@H]5O[C@]54[C@]2(C)C(=O)C[C@@H]13	inactive	inactive	inactive	inactive	inactive	–	–	–	–
COc1cc2nc(N3CCN(C(=O)c4ccco4)CC3)nc(N)c2cc1OC	20.9 µM (active)	26.4 µM (active)	–	26.4 µM (active)	–	10.5 µM (active)	–	–	7.43 µM (active)
COC(=O)Nc1nc2ccc(C(=O)c3cccs3)cc2[nH]1	0.0743 µM (active)	0.0418 µM (active)	0.0105 µM (active)	0.0059 µM (active)	0.0026 µM (active)	–	0.0021 µM (active)	0.0132 µM (active)	0.001 µM (active)
CC[N+](CC)(CC)CCOc1cccc(OCC[N+](CC)(CC)CC)c1OCC[N+](CC)(CC)CC	inactive	inactive	inactive	inactive	inactive	inactive	–	inactive	–
O=c1[nH]cc(F)c(=O)[nH]1	14.8 µM (active)	10.5 µM (active)	14.8 µM (active)	inactive	–	7.43 µM (active)	inactive	–	–
CC(C)C(=O)Nc1ccc([N+](=O)[O-])c(C(F)(F)F)c1	1.66 µM (active)	3.72 µM (active)	inactive	–	inactive	2.96 µM (active)	1.48 µM (active)	8.33 µM (active)	–
CN(C)CCCN1c2ccccc2CCc2ccc(Cl)cc21	0.743 µM (active)	1.48 µM (active)	–	14.8 µM (active)	–	0.187 µM (active)	0.418 µM (active)	–	16.6 µM (active)
CCc1cccc2c3c([nH]c12)C(CC)(CC(=O)O)OCC3 (configuration not stated)	inactive	–	inactive	inactive	inactive	–	–	–	inactive
CN(C)C(=O)C(CCN1CCC(O)(c2ccc(Cl)cc2)CC1)(c1ccccc1)c1ccccc1	20.9 µM (active)	20.9 µM (active)	–	14.8 µM (active)	–	20.9 µM (active)	16.6 µM (active)	–	inactive
CC(C)Cc1ccc(C(C)C(=O)O)cc1 (configuration not stated)	inactive	inactive	inactive	inactive	inactive	inactive	inactive	–	inactive
Cc1cn([C@H]2C[C@H](N=[N+]=[N-])[C@@H](CO)O2)c(=O)[nH]c1=O	3.32 µM (active)	inactive	–	–	inactive	16.6 µM (active)	–	–	–
CC#C[C@]1(O)CC[C@H]2[C@@H]3CCC4=CC(=O)CCC4=C3[C@@H](c3ccc(N(C)C)cc3)C[C@@]21C	0.187 µM (active)	0.743 µM (active)	2.64 µM (active)	1.32 µM (active)	1.32 µM (active)	1.18 µM (active)	0.833 µM (active)	1.48 µM (active)	2.64 µM (active)
Cn1c(=O)c2[nH]cnc2n(C)c1=O	23.5 µM (active)	–	inactive	inactive	inactive	–	–	inactive	–
COc1nc(C)nc(Cl)c1NC1=NCCN1	26.4 µM (active)	inactive	inactive	inactive	–	18.7 µM (active)	–	inactive	inactive
